Screening data as filed in PubChem BioAssay.
hgDAF-12 ag = hgDAF-12 agonism, primary luciferase screen. hit rate 1.8% among 370,000. activation, % at 6.8 µM. HEK293 GAL4-hgDAF12 UAS-luciferase reporter, agonist luminescence; normalized to butyrate control;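 active means activation above a cutoff set at the mean of all screened compounds plus 3 SD, cut at about 10% in these data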
hcDAF-12 act = H. contortus DAF-12 activation, primary screen. HEK293 hcDAF-12 lit1-tk-luc reporter, luminescence; 0% DMSO, 100% Δ7-dafachronic acid. activation, % at 6.8 µM. hit rate 1.4% among 370,000;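 active means activation above the mean of all tested compounds plus 3 SD, cut at about 5.5% in these data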
DAX1 inh-1 = NR0B1 (DAX1) inhibition. HEK293 Gal4-DAX1 luciferase reporter, luminescence. hit rate 0.99% among 340,000. AID 504766. inhibition, % at 6.75 µM;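 active means inhibition above the mean over all tested compounds plus 3 SD, cut at about 4.2% in these data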;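 further: inhibition shows as a rise in luminescence from relieved DAX1 repression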
Target sequence (P51843 207-470 limits assumed): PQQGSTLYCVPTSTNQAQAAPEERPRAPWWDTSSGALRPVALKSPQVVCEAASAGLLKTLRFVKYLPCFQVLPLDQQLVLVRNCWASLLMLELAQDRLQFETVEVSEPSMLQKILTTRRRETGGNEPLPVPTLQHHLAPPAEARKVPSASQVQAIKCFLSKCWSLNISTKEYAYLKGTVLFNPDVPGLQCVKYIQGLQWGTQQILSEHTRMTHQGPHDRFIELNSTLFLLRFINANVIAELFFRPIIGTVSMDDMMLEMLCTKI
AHR act = human AHR activation. P35869. AHR-responsive luciferase reporter cells, luminescence. activation, % at 5 µM. hit rate 2.5% among 320,000. AID 2796; in the data active means activation above about 47%
DAX1 inh-2 = blocks DAX1 repression of SF-1 activated StAR promoter | AID 652010 | inhibition, % at 6.8 µM | hit rate 1.1% among 370,000 | HEK293T StAR-luciferase reporter, SF-1/DAX-1 repression relief;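 active means inhibition above the mean over all tested compounds plus 3 SD, cut at about 3.6% in these data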;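 further: higher inhibition means more luminescence from relief of DAX-1 repression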
ssDAF-12 act = activates DAF-12 receptor from parasite S. stercoralis | HEK293 ssDAF-12/GRIP1 lit1-tk-luc reporter, luminescence; % of 3 µM dafachronic acid response | activation, % at 6.8 µM | hit rate 1% among 370,000;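 active means activation above the mean over all tested compounds plus 3 SD, cut at about 0.9% in these data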
Each line names hits and unclear results; the compound was inactive in the other large screens. Hits are enriched below; roughly 5.7% of the tested compounds scored in any of these assays.

CCOC(=O)CN(Cc1ccccc1)C(=O)OC(C)(C)C	none (no result: hgDAF-12 ag, hcDAF-12 act, DAX1 inh-1, DAX1 inh-2, ssDAF-12 act)
Cc1cn(CCOc2ccc(Cl)cc2)c(=O)[nH]c1=O	none
CCOC(=O)C1(C(=O)OCC)N=C(c2ccccc2)C=C1c1ccccc1	none (no result: DAX1 inh-1, AHR act)
Cc1nc(NCCc2ccccc2)c2oc3ccccc3c2n1	AHR act 64
CNC(=O)COc1coc(CN2CCN(c3cccc(Cl)c3)CC2)cc1=O	none
COc1cc2[nH]c(=O)n3nc(-c4ccccc4)nc3c2cc1OC	none (no result: hgDAF-12 ag, hcDAF-12 act, DAX1 inh-2, ssDAF-12 act)
CCOC(=O)C1=C(C(=O)OCC)C2N(Cc3ccc(C(F)(F)F)cc3)c3ccccc3[C@@]23C[C@@H](C(=O)OC)N(S(=O)(=O)c2ccc(OC)cc2)C3=N1 (some centres not stated)	none (no result: DAX1 inh-1, AHR act)
COC(=O)[C@]12C[C@H](CC(=O)NCCCN3CCCC3=O)C(=O)N(Cc3ccc4c(c3)OCO4)C1=C[C@H](C(C)(C)C)O[C@@H]2C	none (no result: DAX1 inh-1, AHR act)
COc1ccc(N=Cc2ccccc2O)cc1	none (no result: AHR act)
c1ccc(-n2cnc3cc(NCc4cccs4)ccc32)cc1	none
COc1ccc(CCN2C(=O)CC(NNc3ccc([N+](=O)[O-])cc3)C2=O)cc1OC (configuration not stated)	none
O=C(CSc1ccsc1[N+](=O)[O-])NCCc1ccccc1	AHR act 48
CN1CC=C2C(C#N)=C(N)C(C#N)(C#N)C(CCc3ccccc3)C2C1 (configuration not stated)	AHR act 56 (no result: hgDAF-12 ag, hcDAF-12 act, DAX1 inh-2, ssDAF-12 act)
Cc1ccc(OCC(=O)Nc2ccc(C(=O)Nc3ccccc3C(=O)O)cc2)cc1C	hgDAF-12 ag 10.7 (no result: AHR act)
Cc1[nH]c2ccccc2c1-c1csc(N)n1	none (no result: AHR act)
NC(=O)CC1Nc2cccc3cccc(c23)NC1=O (configuration not stated)	AHR act 50.8
O=c1[nH]c(/C=C/c2ccc(OC(F)F)cc2)nc2c1cnn2-c1ccccc1	AHR act 75.3
CCOc1ccc(NC(=S)N(CCc2c(C)[nH]c3ccccc23)Cc2cccnc2)cc1	none
Cc1ccc2c(Cl)c(C(=O)Nc3cc(C)on3)sc2c1	DAX1 inh-1 5.2
Cc1c(S(=O)(=O)Nc2ccc(Oc3ccccc3)cc2)c(=O)n(C)c(=O)n1C	none
COc1ccc(NC(=S)c2ccccc2)cc1	none
COc1ccc(N2C(=O)C3CCCN3C2c2ccccc2F)cc1 (configuration not stated)	DAX1 inh-1 4.9
Nc1nc2ncccn2c1-c1ccc(F)cc1	none (no result: DAX1 inh-1, AHR act)
COc1cccc(CC2(CO)CCCN(Cc3ccc(OC)c(C)c3OC)C2)c1 (configuration not stated)	none
NC(=O)c1cc([N+](=O)[O-])c(Cl)cc1NCc1ccccn1	AHR act 67
COc1cc(/C=N/n2cnnc2)ccc1OCc1ccc(C)cc1	hgDAF-12 ag 12
COc1ccccc1-c1coc2cc(OC(=O)/C=C/c3ccccc3)ccc2c1=O	none
Cc1cc(NC(=O)CSc2nc3c(sc4ccccc43)c(=O)n2CCCN2CCOCC2)n[nH]1	hgDAF-12 ag 11
O=CNc1cc(-c2ccccc2)cn2c(-c3ccc(F)c(Cl)c3)cnc12	ssDAF-12 act 1.5 (no result: DAX1 inh-1, AHR act)
c1ccc(Nc2nnc(SCc3cccc4ccccc34)s2)cc1	none
O=C(N1CCOCC1)N1CCN(S(=O)(=O)c2ccc(Cl)cc2)C1	ssDAF-12 act 1.0
CCN(CC)c1ccc(C=NCCc2ccc(S(N)(=O)=O)cc2)cc1	ssDAF-12 act 1.0
O=C(CCc1ccccc1)Nc1ccccc1	none
O=C(O)COn1c(-c2ccccc2)nc2ccc(Cl)cc21	ssDAF-12 act 1.1
CCCCC[C@@H]1C=C(C(=O)O)[C@H](c2cccc(C)c2)N1S(=O)(=O)c1ccc(C)cc1	none
CCOc1ccc(NC(=O)C/C(C)=N/NC(=O)COc2ccc(Br)cc2C)cc1	none
CN(CC(=O)N1CCN(c2ncccn2)CC1)S(=O)(=O)c1ccc(Cl)cc1	ssDAF-12 act 2.2
C=CCn1c(C)cc(C(=O)COC(=O)/C=C/c2c(C)nn(C3CCS(=O)(=O)C3)c2Cl)c1C (configuration not stated)	none
Cc1cc2cc(CN3C(=O)c4ccccc4C3=O)ccc2n1C	hcDAF-12 act 6.1
COC(=O)[C@H](Cc1ccccc1)NC(=O)CC[C@H]1O[C@@H](n2ccc(=O)[nH]c2=O)[C@H](O)[C@@H]1O	none (no result: DAX1 inh-1, AHR act)
Cc1c(CCOC(=O)C23CC4CC(CC(C4)C2)C3)sc[n+]1Cc1ccccc1	AHR act 69
COc1ccccc1C(=O)NCc1ccccn1	none
O=[N+]([O-])c1ccccc1-c1cc(-c2cc(Cl)ccc2O)n[nH]1	none
CCC(Oc1ccccc1C)C(=O)N1CCCN(C)CC1 (configuration not stated)	none
NC(=O)C1CCN(C(=O)Nc2csc3ccccc23)CC1	ssDAF-12 act 1.0 (no result: DAX1 inh-1)
Cc1ccc(OCc2nc(C#N)c(NCCCn3ccnc3)o2)cc1	none
CC(=O)n1cc([C@H]2C=C(C(=O)Nc3ccccc3)O[C@@H](OCCCCO)C2)c2ccccc21	none
COc1ccc(NC(=S)N(CCc2c(C)[nH]c3ccc(C)cc23)Cc2cccnc2)cc1	AHR act 54
CCn1ccc(C(=O)Nc2ccccc2SC)n1	hgDAF-12 ag 11
CCn1c(SCC(=O)OC(C)C)nnc1-c1ccccc1OC	ssDAF-12 act 1.1
CC(c1ccc(F)cc1)n1cc(C(=O)NCc2ccccn2)nn1 (configuration not stated)	none
Cc1ccc(Nc2nc(CSc3nnc(-c4ccc(F)cc4)n3C)cs2)cc1	hgDAF-12 ag 10.9
CC(=O)n1cc([C@@H]2C=C(C(=O)NCc3ccccc3)O[C@H](OCCCCO)C2)c2ccccc21	AHR act 73
O=C(COC(=O)c1ccccc1SCC(=O)N1CCCC1)NCc1ccccc1	none
Cc1csc(NC(=O)c2nn(C)c(C)c2[N+](=O)[O-])n1	none
Cc1cccc(N2Cc3ccc(Br)cc3C2)c1	hcDAF-12 act 6.5, AHR act 48.0
OCC1OC(c2ccccc2)OC2COC(c3ccccc3)OC12 (configuration not stated)	none (no result: AHR act)
O=C1NC(=O)/C(=C/c2ccccc2Cl)N1	none
CC(C)c1ccc(NC(=O)C(c2ccccc2)N2CCOCC2)cc1 (configuration not stated)	none
CCOc1ccccc1NC(=O)NCc1cccnc1	AHR act 83.7
Cc1ccc(NC(=O)C2OCCc3ccccc32)cc1Cl (configuration not stated)	none
c1ccn2c(c1)nc1c2nc2ccccn21	hgDAF-12 ag 13, ssDAF-12 act 1.1
CCN(C(=O)c1ccc2c(SCC(=O)O)c3c(nc2c1)CCC3)c1cc(Cl)ccc1OC	none
COc1ccc(NC(=S)Nc2cccc(C)n2)cc1	none (no result: DAX1 inh-1)
COc1cc(C(=O)Nc2c(C(=O)O)[nH]c3ccccc23)cc(OC)c1OC	hcDAF-12 act 6.1 (no result: AHR act)
C(=N/Nc1nccs1)/c1cccnc1	none
COc1ccc(CNC(=O)C2CC(c3ccc(OC)cc3)=NO2)cc1 (configuration not stated)	none
O=C(c1cccs1)c1coc2ccc(O)cc12	hgDAF-12 ag 12
COc1ccc(Nc2nc(NCCCN3CCOCC3)nc(N)c2[N+](=O)[O-])cc1	none
